Data taken from PubChem BioAssay (Tox21).
Several values for one entry are separate records, joined by “and”; a condition that tells them apart may be missing. Identical values can stand only once. Inconclusive results are not listed. A structure can be active in one record and inactive in another. Activity calls are given as the source filed them. Unless noted, calls follow the shape of the dose curve; as a rule, active = well fitted curve in the direction sought with a large enough effect in the repeat runs; inconclusive = weak or mixed curves; inactive = no such curve, though single readings can be large; an effect the other way counts as inactive or inconclusive.

How the values were obtained:
[1] = qHTS assay to identify small molecule antagonists of the vitamin D receptor (VDR) signaling pathway - cell viability counter screen (AID 743225); also: nearly all actives have a fitted effect of over 50% in size; also: potency is read from the fitted curve at half-maximal effect
In short: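 Cytotoxicity toward the VDR-bla HEK 293T line was scored by ATP-based CellTiter-Glo luminescence, read in the wells already used for the beta-lactamase readout after 16 h compound treatment under 3 nM 1-alpha,25-dihydroxyvitamin D3 stimulation.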

[2] = qHTS assay to identify small molecule agonists of the endoplasmic reticulum stress response signaling pathway (AID 1159516; active = well fitted activation curve with a large enough effect in the signal ratio in the repeat runs, not every such curve was filed as active; the % refers to the signal ratio)
In short: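 Reporter HeLa cells (ESRE-beta-lactamase) underwent 5 hr compound incubation at 37 C and 5% CO2 in quantitative HTS format. Detection followed 2 hr of FRET substrate loading at room temperature.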

[3] = qHTS assay to identify small molecule antagonists of the retinoid-related orphan receptor gamma (ROR-gamma) signaling pathway - cell viability counter screen (AID 1159520); also: nearly all actives have a fitted effect of over 50% in size; also: potency is read from the fitted curve at half-maximal effect
In short: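 Tet-on ROR gamma CHO cells (1,000/well) were plated 4 hr, given compounds in DMSO for 2 hr at 37 C, then induced with 1 uM final doxycycline for 16 hr. Viability was read as ATP by CellTiter-Glo luminescence after 30 min.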

[4] = target: Nuclear receptor ROR-gamma (Homo sapiens) (UniProt P51449); test: qHTS assay to identify small molecule antagonists of the retinoid-related orphan receptor gamma (ROR-gamma) signaling pathway (AID 1159521; also: nearly all actives have a fitted effect of over 50% in size; also: potency is read from the fitted curve at half-maximal effect)
In short: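 Readout: ONE-Glo luciferase luminescence, 30 min at room temperature. System: Tet-on RORγ CHO, RORE-LUC. Sequence: compound 2 h, doxycycline 1 uM final, 16 h at 37 C.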

[5] = qHTS assay to identify small molecule agonists of the AP-1 signaling pathway - cell viability counter screen (AID 1159525; calls by dose curve; also: nearly all actives have a fitted effect of over 55% in size; also: potency is read from the fitted curve at half-maximal effect)
In short: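 ME-180 AP-1-bla, 2500 cells/well, Opti-MEM + 0.5% dialyzed FBS; overnight 37 °C; cpd 15-pt titration, 5 h 37 °C; CellTiter-Glo 30 min RT; luminescence read; normalised to TOAB and DMSO controls.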

[6] = qHTS assay to identify small molecule agonists of the AP-1 signaling pathway (AID 1159526; calls by dose curve)
[7] = target: Retinoic acid receptor RXR-alpha (Homo sapiens) (UniProt P19793); test: qHTS assay to identify small molecule agonists of the RXR signaling pathway (AID 1159527; calls by dose curve; also: nearly all actives have a fitted effect of over 35% in size)
Retinoic acid receptor RXR-alpha (Homo sapiens), sequence (P19793 whole entry, looked up): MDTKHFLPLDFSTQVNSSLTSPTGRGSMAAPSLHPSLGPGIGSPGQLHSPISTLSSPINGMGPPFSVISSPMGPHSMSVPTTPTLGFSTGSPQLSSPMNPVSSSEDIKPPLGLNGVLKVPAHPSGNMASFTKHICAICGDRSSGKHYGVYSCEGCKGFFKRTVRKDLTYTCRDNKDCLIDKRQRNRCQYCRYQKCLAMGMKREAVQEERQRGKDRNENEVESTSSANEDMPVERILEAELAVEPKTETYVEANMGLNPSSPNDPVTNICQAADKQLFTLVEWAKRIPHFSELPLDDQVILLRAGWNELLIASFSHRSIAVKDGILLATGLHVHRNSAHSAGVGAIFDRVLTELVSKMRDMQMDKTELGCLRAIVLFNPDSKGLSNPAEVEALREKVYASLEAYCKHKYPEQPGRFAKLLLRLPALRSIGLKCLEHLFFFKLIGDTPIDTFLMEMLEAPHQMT
In short: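 Reporter activation is measured as beta-lactamase activity via FRET substrate cleavage (emission 460/530 nm) in HEK 293T cells expressing an RXR-alpha-driven bla construct, following 16 hr compound exposure at 37 C.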

[8] = qHTS assay to identify small molecule agonists of the RXR signaling pathway - cell viability counter screen (AID 1159529); also: nearly all actives have a fitted effect of over 50% in size; also: potency is read from the fitted curve at half-maximal effect
In short: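 Tox21 10K compounds were tested for cytotoxicity against GeneBLAzer RXR-alpha HEK 293T cells grown in 2% charcoal-stripped FBS. Exposure lasted 16 hr at 37 C, 5% CO2; viability read by CellTiter-Glo luminescence.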

[9] = qHTS assay to identify small molecule antagonists of the retinoid acid receptor (RAR) signaling pathway - cell viability counter screen (AID 1159551); also: nearly all actives have a fitted effect of over 35% in size; also: potency is read from the fitted curve at half-maximal effect
In short: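 Seed C3RL4 cells; next day add compound, then retinol to 1 uM final; incubate 6 h at 37 C; add CellTiter-Glo; read luminescence after 30 min at RT.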

[10] = qHTS assay to identify small molecule antagonists of the retinoic acid receptor (RAR) signaling pathway (AID 1159552; also: nearly all actives have a fitted effect of over 50% in size; also: potency is read from the fitted curve at half-maximal effect)
In short: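 Overnight-plated C3RL4 reporter cells get compound, then retinol to 1 uM final; plates sit 6 hr at 37 C, 5% CO2. A luciferase reagent is added and light output recorded after 30 min at room temperature.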

[11] = qHTS assay to identify small molecule agonists of the retinoic acid receptor (RAR) signaling pathway (AID 1159553); also: potency is read from the fitted curve at half-maximal effect
In short: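 Activation of retinol signaling was monitored via a RARE luciferase reporter in C3RL4 cells. After 6 hr compound treatment at 37 C, detection reagent was added for 30 min at room temperature before luminescence reading.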

[12] = qHTS assay to identify small molecule antagonists of the estrogen related receptor (ERR) signaling pathway from Tox21 library - cell viability counter screen (AID 1224834); also: nearly all actives have a fitted effect of over 30% in size; also: potency is read from the fitted curve at half-maximal effect
In short: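 CellTiter-Fluor fluorescence measured; ERR cells; 17.5 h compound incubation at 37 C; 30 min reagent step.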

[13] = qHTS assay to identify small molecule agonists of the endoplasmic reticulum stress response signaling pathway - cell viability counter screen (AID 1159517; calls by dose curve; also: nearly all actives have a fitted effect of over 50% in size; also: potency is read from the fitted curve at half-maximal effect)
In short: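 Luminescence readout: CellTiter-Glo, 30 min RT, same wells as the ESRE-bla reporter read. HeLa ESRE-bla, 1,500 cells/well, o/n 37 C; cpd 5 hr 37 C/5% CO2.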

[14] = qHTS assay to identify small molecule antagonists of the estrogen related receptor (ERR) signaling pathway - cell viability counter screen (AID 1224818);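 also: series mostly up to about 46 µM; viability measured after 17.5 h of compound exposure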
In short: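 In the same ERR cell assay, compound-treated wells (17.5 h, 37 C) were multiplexed with a fluorogenic viability reagent, CellTiter-Fluor, read after 30 min to flag cytotoxic substances.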

[15] = qHTS assay to identify small molecule agonists of the estrogen related receptor (ERR) signaling pathway (AID 1224820)
In short: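 Quantitative HTS of the LOPAC library used NTP ERR reporter cells treated 18 h at 37 C. Signal is luminescence after One-Glo addition and a 30 min room-temperature incubation.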

[16] = qHTS assay to identify small molecule agonists of the estrogen related receptor signaling pathway with the pleiotropic PPARgamma coactivator (PGC) (AID 1224823)
In short: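 Cell-based luciferase assay in the NTP-supplied PGC/ERR line, 2,000 cells/well; 18 h compound exposure at 37 C, luminescence after One-Glo.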

[17] = qHTS assay to identify small molecule antagonists of the estrogen related receptor (ERR) signaling pathway (AID 1224819)
In short: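 qHTS in ERR cells, 2,000/well, 1536 format. Cpd (DMSO) added after 6 h settle, 18 h 37 C. One-Glo luminescence, 30 min RT.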

[18] = system: estrogen-related receptor alpha (ERRalpha) with PGC-1alpha coactivator, human; test: qHTS assay to identify small molecule antagonists of the estrogen related receptor signaling pathway with the pleiotropic PPARgamma coactivator (PGC) (AID 1224821; calls by dose curve)
In short: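 Quantitative HTS for antagonism: PGC/ERR cells received compounds after 6 h attachment and were incubated 18 h at 37 C, with luminescence (One-Glo) as the endpoint.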

[19] = qHTS assay to identify small molecule antagonists of the estrogen related receptor signaling pathway with the pleiotropic PPARgamma coactivator (PGC) cell viability counter screen (AID 1224822; also: series mostly up to about 46 µM)
In short: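 Compounds in DMSO, with positive and negative controls, were applied to PGC/ERR cells (2,000/well) and left 17.5 h at 37 C before CellTiter-Fluor detection.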

Measured: Potency

CC(=O)Nc1ccc2c(c1)Cc1ccccc1-2
active: [11] 6.21 µM
not listed: [13] | [14] | [15] | [16] | [17] | [18] | [19]
inactive: all other assays above

COc1cc(N)c(Cl)cc1C(=O)NC1CN2CCC1CC2 (configuration not stated)
inactive: [1] | [13] | [3] | [4] | [5] | [6] | [7] | [8] | [9] | [12]

Cc1cc(SCc2sc(-c3ccc(C(F)(F)F)c(F)c3)nc2C)ccc1OCC(=O)O
active: [1] 21.9 µM
inactive: [2] | [3] | [4] | [5] | [10] | [11]

CC1(C)CN=C(NN=C(/C=C/c2ccc(C(F)(F)F)cc2)/C=C/c2ccc(C(F)(F)F)cc2)NC1
active: [1] 11 µM | [13] 49 µM | [3] 24.3 µM | [4] 12.2 µM | [5] 43.6 µM | [8] 13.8 µM | [9] 43.3 µM | [10] 9.69 µM | [12] 21.7 µM

CC(=O)O[C@H]1CC[C@@]2(C)C(=CC[C@@H]3[C@@H]2CC[C@]2(C)C(=O)CC[C@@H]32)C1
inactive: [1] | [2] | [3] | [10]

CC(C)(C)C(O)/C(=C\c1ccc(Cl)cc1Cl)n1cncn1 (configuration not stated)
active: [1] 52.8 µM | [4] 41.6 µM | [10] 58.7 µM | [12] 65.9 µM
inactive: [2] | [13]

CN(C)[C@@H]1C(=O)C(C(N)=O)=C(O)[C@@]2(O)C(=O)C3=C(O)c4c(O)ccc(Cl)c4[C@@](C)(O)[C@H]3C[C@@H]12
active: [4] 49.6 µM
inactive: [1] | [13] | [3] | [5] | [8] | [9] | [11]

O=C1NCN(c2ccccc2)C12CCN(CC1COc3ccccc3O1)CC2 (configuration not stated)
not listed: [7] | [8] | [12] | [13] | [17] | [18] | [19]
inactive: all other assays above

O=C(CBr)c1ccc(O)cc1
inactive: [1] | [2] | [13] | [5] | [7] | [8]
active: [4] 48.6 µM | [10] 54.5 µM

Clc1ccc(Oc2ccccc2)cc1
inactive: [3] | [4] | [5] | [6] | [7] | [8] | [9] | [10] | [12]

C=CC(=O)OCC(COC(=O)C=C)(COC(=O)C=C)COC(=O)C=C
active: [1] 6.92 µM | [13] 12.3 µM | [4] 3.44 µM | [8] 17.4 µM | [10] 13.7 µM | [11] 1.93 µM | [12] 9.69 µM

CC(=O)/C=C/c1ccc2c(c1)OCO2
inactive: [1] | [13] | [3] | [4] | [6] | [8] | [10]

O=[N+]([O-])c1c2ccccc2cc2ccccc12
active: [11] 19.1 µM
not listed: [1] | [2] | [4] | [6] | [7] | [8] | [12]
inactive: all other assays above

Clc1ccc(CO/N=C(\Cn2ccnc2)c2ccc(Cl)cc2Cl)c(Cl)c1
active: [13] 23.9 µM | [3] 26.6 µM | [4] 26.6 µM | [12] 26.6 µM

ClCc1ccccc1CCl
active: [3] 43.3 µM | [4] 54.5 µM
inactive: [5] | [6] | [7] | [8] | [9] | [10] | [12]

Oc1ccc(C2(c3ccc(O)cc3)CCCCC2)cc1
inactive: [9]
active: [1] 36.8 µM | [13] 46.4 µM | [8] 36.8 µM | [10] 41 µM | [12] 57.9 µM

COc1cccc2c1C(=O)c1c(O)c3c(c(O)c1C2=O)C[C@@](O)(C(=O)CO)CC3OC1CC(N2CCOC(OC)C2)C(O)C(C)O1 (some centres not stated)
active: [13] 0.952 µM | [3] 0.133 µM | [10] 0.106 µM
inactive: [5] | [8]

Oc1ccc(C(c2ccc(O)cc2)(C(F)(F)F)C(F)(F)F)cc1
inactive and 38.9 µM (active): [1]
active: [13] 49 µM | [8] 48.8 µM | [12] 54.2 µM
inactive: [7] | [9]

O=C(CCCN1CCC2(CC1)C(=O)NCN2c1ccccc1)c1ccc(F)cc1
not listed: [1] | [2] | [6] | [7] | [9] | [10] | [19]
inactive: all other assays above

[Cd+2].[Cl-].[Cl-]
inactive: [13] | [5]
active: [1] 8.78 µM and 2.45 µM | [3] 27.5 µM | [12] 24.5 µM and 6.11 µM

CCOP(=S)(OCC)SCCS(=O)(=O)CC
inactive: [3] | [4] | [5] | [6] | [7] | [8] | [9]

Cn1cc(C2=C(c3cn(C4CCN(Cc5ccccn5)CC4)c4ccccc34)C(=O)NC2=O)c2ccccc21
active: [12] 11.9 µM
inactive: [1] | [13] | [3] | [8] | [9] | [10] | [11]

CCOC(=O)c1ccccc1S(=O)(=O)NC(=O)Nc1nc(Cl)cc(OC)n1
inactive: [3] | [4] | [5] | [6] | [7] | [8] | [9] | [10] | [12]
